Experimental data: PubChem BioAssay (NCI)
Compounds without any hit were thinned out: in the full panel of roughly 83,000, 20% have a hit.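 Cells were grown in 96-well plates and exposed to the test compound at a single concentration for 48 hours; results are reported as percent growth, with values below 10 considered active.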 Calls of active or inactive are those of the source.

Each compound was assayed on 786-0 renal (assay: NCI-60 one-dose screen, 48 h (100 = growth as untreated, 0 = no growth, -100 = all killed)). Conditions: 10 µM unless noted.

| SMILES | growth |
| --- | --- |
| CCCCCc1ccc(S(=O)(=O)Nc2cc(-c3csc(NC(=O)CN4CCN(CCO)CC4)n3)ccc2OC)cc1 | -51.5% (active) |
| N/C(=N\C(N)=N\c1nc2ccccc2s1)c1ccc(C(F)(F)F)cc1 | 93% (inactive) |
| CCn1c(SCC(=O)Nc2cccc(C(=O)/C=C/c3ccc(Br)cc3)c2)nc2ccccc2c1=O | 99.8% (inactive) |
| O=S(=O)(NCCCNc1nccc(-c2[nH]c(-c3ccccc3)nc2-c2ccc(Cl)c(O)c2)n1)c1ccc(Br)cc1 | 53.4% (inactive) |
| CS(=O)(=O)Nc1cc(-c2ccc3ncc(C#N)c(N[C@H](CO)c4ccccc4)c3c2)cnc1Cl | 54.8% (inactive) |
| Cn1ccnc1C(=O)/C=C/c1ccc(CNC(=O)c2ccc(Cl)cc2)cc1 | 12.4% (inactive) |
| O=C(Cn1cc(-c2ccccc2)nn1)Nc1nc(-c2ccc(Cl)cc2)cs1 | 88.6% (inactive) |
| Nc1cc(F)ccc1NC(=O)c1ccc(NC(=O)C/C=C/c2cccnc2)cc1 | 72.6% (inactive) |
| CCOC(=O)C1=NNC(c2ccc(Cl)cc2)C1C(=O)N1C(=S)NC(=O)C1CC(C)C (stereo not drawn) | 108% (inactive) |
| COc1ccc(S(=O)(=O)NCCCNc2nccc(-c3[nH]c(-c4ccccc4)nc3-c3ccc(Cl)c(O)c3)n2)cc1 | 125% (inactive) |
| N=c1c2cc(-c3ccccc3)oc2ncn1/N=C/c1ccc(Br)cc1 | 59.2% (inactive) |
| CS(=O)(=O)Nc1cc(-c2ccc3ncc(C#N)c(Nc4cccc(Cl)c4F)c3c2)cnc1Cl | 4.98% (active) |
| C=CCn1c(SCC(=O)Nc2ccc(C(=O)/C=C/c3ccc(Cl)cc3)cc2)nnc1-c1c[nH]c2ccccc12 | 106% (inactive) |
